{"source": "PubChem BioAssay (Tox21)", "note": "Inconclusive results are not listed. Active and inactive are the calls of the source. Calls follow the shape of the dose curve; as a rule, active = well fitted activation curve with a large enough effect in the signal ratio in the repeat runs (not every such curve was filed as active); inconclusive = weak or mixed curves; inactive = flat fitted curve, though single readings scatter; the % refers to the signal ratio."}
{"test": "qHTS assay to identify small molecule agonists of the hypoxia (HIF-1) signaling pathway (AID 1224846)", "settings": "HRE-bla ME-180 cells, beta-lactamase ratio, 17 h; series mostly up to 76.8 µM", "text": "U.S. Tox21 Program National Center for Advancing Translational Sciences [NCATS] NIH Chemical Genomics Center [NCGC] U.S. Environmental Protection Agency [EPA] National Institutes of Environmental Health Sciences [NIEHS] National Toxicology Program [NTP] U.S. Food and Drug Administration [FDA] Tox21 Assay Overview: Hypoxia-inducible factor-1 (HIF-1) is the major hypoxia-regulated transcription factor that controls cellular responses to low oxygen concentration. HIF-1 is composed of two subunits: hypoxia responsive HIF-1-alpha and constitutively expressed HIF-1-beta, which is also known as aryl hydrocarbon receptor nuclear translocator. During hypoxic conditions, HIF-1-alpha heterodimerizes with HIF-1-beta and translocates into the nucleus where the HIF-1 complex binds to the hypoxia-response element (HRE) and activates expression of target genes such as VEGF (vascular endothelial growth factor). The HIF-1 pathway is essential to normal growth and development, and is involved in the pathophysiology of cancer, inflammation, and ischemia. Using a beta-lactamase reporter-gene under control of the hypoxia response element, a cell-based assay [CellSensor(TM) HRE-bla ME-180 from Life Technologies, Carlsbad, CA] was used to measure hypoxia-induced signaling. Tox21 10K library compounds were measured for their ability to induce the reporter gene activity.\nTox21 Assay Protocol Summary: HRE-bla ME-180 cells were dispensed at 2,000 cells per well in 6 uL of assay medium containing 0.5% dialyzed FBS into black wall/clear-bottom 1536-well plates using a Multidrop Combi (Thermo Scientific, Waltham, MA) dispenser. After the assay plates were incubated at 37C and 5% CO2 for 5 hrs, 23 nL of compounds dissolved in DMSO, positive controls or DMSO only was transferred to each well of the assay plate using a Pintool station (Kalypsys, San Diego, CA). The assay plates were incubated at 37C and 5% CO2 for 17 hrs. One uL of LiveBLAzerTM B/G FRET substrate (CCF4-AM) (Life Technologies) was added to each well using a Flying Reagent Dispenser (Aurora Discovery, San Diego, CA)."}
{"smiles": "C(=C\\c1ccccc1)/c1ccccc1", "outcome": "inactive"}
{"smiles": "CCCCCC[C@@H](O)C/C=C\\CCCCCCCC(=O)O", "outcome": "inactive"}
{"smiles": "O=C1C(=O)c2ccccc2C(O)=C1C1CCC(c2ccc(Cl)cc2)CC1", "note": "(stereo not given)", "outcome": "inactive"}
{"smiles": "COc1cc(Nc2c(C#N)cnc3cc(OCCCN4CCN(C)CC4)c(OC)cc23)c(Cl)cc1Cl", "outcome": "inactive"}
{"smiles": "Cc1cc(C)cc(N)c1", "outcome": "inactive"}
{"smiles": "C=C1CCC2CC1C2(C)C", "note": "(stereo not given)", "outcome": "inactive"}
{"smiles": "N#[N+]c1ccc2c(S(=O)(=O)[O-])cccc2c1O", "outcome": "inactive"}
{"smiles": "O=c1[nH]c2ccc(Cl)cc2o1", "outcome": "inactive"}
{"smiles": "FC(F)(F)c1ccccc1Cl", "outcome": "inactive"}
{"smiles": "CC1=C(CC=O)C(C)(C)CCC1", "outcome": "inactive"}
{"smiles": "O=[N+]([O-])c1ccc(Nc2ccc(Nc3ccccc3)c(S(=O)(=O)O)c2)c([N+](=O)[O-])c1", "outcome": "inactive"}
{"smiles": "CC(O)c1ccccc1", "note": "(stereo not given)", "outcome": "inactive"}
{"smiles": "Nc1cccc2c1CN(C1CCC(=O)NC1=O)C2=O", "note": "(stereo not given)", "outcome": "inactive"}
{"smiles": "CC(C)=CC(=O)C=C(C)C", "outcome": "inactive"}
{"smiles": "CCC(=O)OC", "outcome": "inactive"}
{"smiles": "Cc1ccc(C(C)(C)O)cc1", "outcome": "inactive"}
{"smiles": "Cc1cscn1", "outcome": "inactive"}
{"smiles": "C[C@@H]1CN(CCCn2c3ccccc3c3ccccc32)C[C@H](C)N1", "outcome": "inactive"}
{"smiles": "CC(=O)N/N=C/c1ccc([N+](=O)[O-])o1", "outcome": "inactive"}
{"smiles": "CC(C)C(O)(c1ccc(OC(F)(F)F)cc1)c1cncnc1", "note": "(stereo not given)", "outcome": "inactive"}
{"smiles": "CCCCC(CC)CN", "note": "(stereo not given)", "outcome": "inactive"}
{"smiles": "C[C@]12CC[C@@H]3c4ccc(O)cc4CC[C@H]3[C@@H]1CC[C@@H]2OC(=O)CCC1CCCC1", "outcome": "inactive"}
{"smiles": "Cc1cccc(N(C)C(=S)Oc2ccc3c(c2)CCC3)c1", "outcome": "inactive"}
{"smiles": "C=C(C)C(=O)OCCOCCOC(=O)C(=C)C", "outcome": "inactive"}
{"smiles": "CCC(C)(C)OC", "outcome": "inactive"}
{"smiles": "Cc1c(C)c2c(c(C)c1OC(=O)CCC(=O)OCCO)CC[C@@](C)(CCC[C@H](C)CCC[C@H](C)CCCC(C)C)O2", "outcome": "inactive"}
{"smiles": "CC(=O)Nc1ccc(C)cc1C", "outcome": "inactive"}
{"smiles": "CCCCN1CCCC1C(=O)Nc1c(C)cc(C)cc1C", "note": "(stereo not given)", "outcome": "inactive"}
{"smiles": "Cc1ccc(OC(=O)c2ccccc2O)cc1", "outcome": "inactive"}
{"smiles": "N#CCCN(CCO)CCO", "outcome": "inactive"}
{"smiles": "O=C(OC(=O)c1ccccc1)c1ccccc1", "outcome": "inactive"}
{"smiles": "Oc1cccc(O)c1O", "outcome": "inactive"}
{"smiles": "C[C@@H](CN(C)C)CN1c2ccccc2Sc2ccccc21", "outcome": "inactive"}
{"smiles": "Cc1[nH]cnc1CN1CCc2c(c3ccccc3n2C)C1=O", "outcome": "inactive"}
{"smiles": "CC(C)(C)C(=O)C(=O)O", "outcome": "inactive"}
{"smiles": "CCCCCCCCN", "outcome": "inactive"}
{"smiles": "CC/C=C1/OC(=O)c2ccccc21", "outcome": "inactive"}
{"smiles": "CCOC(=O)c1ccc(C#Cc2ccc3c(c2)C(C)(C)CCS3)nc1", "outcome": "inactive"}
{"smiles": "C=CC(C)(CCC=C(C)C)OC(=O)CC(C)C", "note": "(stereo not given)", "outcome": "inactive"}
{"smiles": "CC(CC1c2ccccc2CCc2ccccc21)CN(C)C", "note": "(stereo not given)", "outcome": "inactive"}
